Experimental data from PubChem BioAssay (Tox21).
Results filed as inconclusive are left out. The source made the active and inactive calls. Unless noted, the call rests on the fitted dose curve.

Legend:
[1] = Nuclear factor erythroid 2-related factor 2/antioxidant responsive element (Nrf2/ARE) small molecule agonists: qHTS cell viability counter screen in human keratinocytes (AID 1919968; active means well fitted curve in the direction sought with a large enough effect in the repeat runs; an effect the other way counts as inactive or inconclusive; further: nearly all actives have a fitted effect of over 55% in size)
Summary of the method: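 Seed 1,500 KeratinoSens cells per well, then incubate 5 h at 37 C/5% CO2. Add compounds in DMSO and incubate 23 h. Add CellTiter-Fluor, wait 1 h and read fluorescence.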

[2] = Nuclear factor erythroid 2-related factor 2/antioxidant responsive element (Nrf2/ARE) small molecule agonists: luciferase reporter gene qHTS assay in human keratinocytes (AID 1919969); further: nearly all actives have a fitted effect of over 35% in size
[3] = target: Gonadotropin-releasing hormone receptor (Homo sapiens) (UniProt P30968); test: Human gonadotropin-releasing hormone receptor (GnRHR) small molecule agonists, calcium flux assay in GnRHR-HEK293 cells (AID 1920063); further: nearly all actives have a fitted effect of over 35% in size
Summary of the method: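 Cells: HEK293 stably expressing human GnRHR. Steps: overnight (18 h) culture, 1 h calcium dye loading at 37 C, compound addition, kinetic fluorescence read at 480/540 nm. Each compound tested at 15 concentrations in triplicate.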

[4] = target: KiSS-1 receptor (Homo sapiens) (UniProt Q969F8); test: Human kisspeptin (KISS1R) small molecule agonists, calcium flux assay in KISS1R-HEK293 cells (AID 1920064; active means well fitted curve in the direction sought with a large enough effect in the repeat runs; an effect the other way counts as inactive or inconclusive)
Summary of the method: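 Cells plated and incubated 18 h; dye added, 1 h at 37 C; compounds in DMSO pinned in; signal read at 480/540 nm every second for 3 min. Each compound tested at 15 concentrations in triplicate.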

[5] = G protein-coupled receptor (GPCR) small molecule agonists, calcium flux assay: HEK293 wild type cell line counter screen (AID 1920065)
Summary of the method: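 Counter-screen of the Tox21 10K library for non-specific calcium release: dye-loaded cells received compounds in DMSO and were monitored by kinetic fluorescence (480/540 nm, 3 min). Fifteen concentrations, run in triplicate.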

[6] = p53 small molecule agonists, cell-based qHTS assay with human liver microsomes (AID 1963577);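 further: p53 response element beta-lactamase reporter cells with liver microsomes plus NADPH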
Summary of the method: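 Steps: plate p53RE-bla cells, incubate 5 h at 37 C; add compound in DMSO; add microsomes (0.5 mg/mL final) and NADPH (0.5 mg/mL final); incubate 16 h at 37 C; add LiveBLAzer, 2 h RT; read fluorescence.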

[7] = p53 small molecule agonists, cell-based qHTS assay with rat liver microsomes (AID 1963578)
Summary of the method: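 Metabolic activation is supplied by rat liver microsomes with NADPH (each 0.5 mg/mL final). p53RE-bla cells incubate with compound 16 h at 37 C; reporter activity is measured by LiveBLAzer fluorescence.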

[8] = p53 small molecule agonists, cell-based qHTS assay with human liver microsomes: qHTS cell viability counter screen (AID 1963579); further: nearly all actives have a fitted effect of over 45% in size
Summary of the method: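 After the 460/530 nm beta-lactamase read, CellTiter-Glo was added to the same wells and luminescence measured after 30 min at room temperature, giving viability of p53RE-bla cells treated 16 h with compounds plus microsomes and NADPH.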

[9] = p53 small molecule agonists, cell-based qHTS assay with rat liver microsomes: qHTS cell viability counter screen (AID 1963580); further: nearly all actives have a fitted effect of over 45% in size
Summary of the method: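 p53RE-bla HCT-116 cells were exposed 16 h at 37 C to compounds with rat liver microsomes (0.5 mg/mL) and NADPH (0.5 mg/mL). Viability was measured in the same wells as ATP content by CellTiter-Glo luminescence.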

[10] = p53 small molecule agonists, cell-based qHTS assay: qHTS cell viability counter screen (AID 1963581); further: nearly all actives have a fitted effect of over 45% in size
Summary of the method: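 Cells: HCT-116 with p53 response element-driven beta-lactamase. Treatment: 16 h, 37 C, compounds in DMSO. Read: CellTiter-Glo luminescence after 30 min RT.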

[11] = p53 small molecule agonists, cell-based qHTS assay (AID 1963582; active means well fitted activation curve with a large enough effect in the signal ratio in the repeat runs, not every such curve was filed as active; the % refers to the signal ratio)
Summary of the method: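 Quantitative HTS in p53RE-bla cells: after a 5 h settling period, compounds delivered in DMSO were left on cells for 16 h at 37 C, and reporter induction was measured as fluorescence following 2 h substrate loading.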

[12] = target: 5-hydroxytryptamine receptor 2A (Homo sapiens) (UniProt P28223); test: 5-hydroxytryptamine receptor 2A (HTR2A) small molecule antagonists, cell-based qHTS assay (AID 1963586); further: nearly all actives have a fitted effect of over 45% in size; further: potency means the concentration at half of the fitted maximal effect
Summary of the method: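 Antagonist-mode intracellular calcium assay: DOI (4 nM) added after 5 min compound pre-incubation at room temperature to dye-loaded HTR2A-CHO cells. Fluorescence followed for 3 min, sampled every second.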

[13] = target: 5-hydroxytryptamine receptor 2A (Homo sapiens) (UniProt P28223); test: 5-hydroxytryptamine receptor 2A (HTR2A) small molecule agonists, cell-based qHTS assay (AID 1963587); further: nearly all actives have a fitted effect of over 30% in size; further: potency means the concentration at half of the fitted maximal effect
Summary of the method: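 CHO cells stably expressing human HTR2A, plated 18 h, loaded with calcium dye 1 h at 37 C. Agonist mode: compounds added and intracellular calcium fluorescence recorded kinetically for 2 min at 1 sec intervals.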

[14] = target: Muscarinic acetylcholine receptor M1 (Homo sapiens) (UniProt P11229); test: Cholinergic receptor muscarinic 1 (CHRM1) small molecule antagonists, cell-based qHTS assay (AID 1963588); further: nearly all actives have a fitted effect of over 40% in size
Summary of the method: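 CHRM1-CHO calcium-flux assay, antagonist mode. Cells were seeded 18 h, dye-loaded 1 h at 37 C and given compound for 5 min at RT, then acetylcholine was added at 50nM. FDSS fluorescence was read 3 min; 15 concentrations, three runs.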

[15] = target: Muscarinic acetylcholine receptor M1 (Homo sapiens) (UniProt P11229); test: Cholinergic receptor muscarinic 1 (CHRM1) small molecule agonists, cell-based qHTS assay (AID 1963589); further: nearly all actives have a fitted effect of over 35% in size
Summary of the method: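 Agonist-mode qHTS in CHO cells stably carrying human muscarinic M1. Intracellular calcium is tracked by fluorescence every second after compound transfer; each compound runs at 15 concentrations in three independent runs.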

[16] = cAMP Responsive Elements (CRE) small molecule agonists, cell-based qHTS assay (AID 1963590)
Summary of the method: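 Agonist mode qHTS in CRE-bla HEK 293T cells: compounds dosed from DMSO for 3 h at 37 C/5% CO2, followed by LiveBLAzer B/G FRET substrate for 2 h at room temperature.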

[17] = cAMP Responsive Elements (CRE) small molecule antagonists, cell-based qHTS assay (AID 1963591; active means well fitted inhibition curve with a large enough effect in the signal ratio in the repeat runs, not every such curve was filed as active; the % refers to the signal ratio)
Summary of the method: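 Antagonist mode: test compounds are co-incubated with the adenylyl cyclase activator NKH477 (0.25 uM final) on CRE-bla HEK293T cells for 3 h at 37 °C, followed by LiveBLAzer substrate loading.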

[18] = target: Beta-2 adrenergic receptor (Homo sapiens) (UniProt P07550); test: Adrenergic beta2 receptor (ADRB2) small molecule antagonists, cell-based qHTS assay (AID 1963592); further: series mostly up to about 92 µM; nearly all actives have a fitted effect of over 50% in size
Summary of the method: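 Cells (CHO, stable ADRB2 overexpression) incubated 18-20hr at 37C; compounds added from DMSO; agonist mix (1nM isoproterenol, 100uM IBMX, 25uM Ro-20-1724) added; 0.5hr RT; d2-cAMP and anti-cAMP-cryptate added; 1hr RT; 665/615 nm read.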

[19] = target: D(2) dopamine receptor (Homo sapiens) (UniProt P14416); test: Dopamine D2 receptor (DRD2) small molecule agonists, cell-based qHTS assay (AID 1963594); further: nearly all actives have a fitted effect of over 35% in size; further: potency means the concentration at half of the fitted maximal effect
Summary of the method: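 HEK293 cells stably expressing human DRD2, pre-treated with PDE inhibitor Ro20-1724 (0.1 mM final) and compound 10 min at room temperature, then stimulated with NKH477 (200nM […]) for 30 min. cAMP read by HTRF (665/620 nm).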

[20] = target: D(2) dopamine receptor (Homo sapiens) (UniProt P14416); test: Dopamine D2 receptor (DRD2) small molecule antagonists, cell-based qHTS assay (AID 1963595; active means well fitted inhibition curve with a large enough effect in the signal ratio in the repeat runs, with a control signal flat; the % refers to the signal ratio)
Summary of the method: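 HEK293 cells stably expressing DRD2 were preincubated with 0.1 mM Ro20-1724, then with compound for 10 min at room temperature. Cells were stimulated with 200 nM NKH477 plus 12 nM quinpirole for 30 min, and cAMP was read by HTRF.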
On the % scale 0 is the no-effect control and ±100 the full control effect.

Chain of 5-hydroxytryptamine receptor 2A (Homo sapiens) (P28223 whole entry, looked up): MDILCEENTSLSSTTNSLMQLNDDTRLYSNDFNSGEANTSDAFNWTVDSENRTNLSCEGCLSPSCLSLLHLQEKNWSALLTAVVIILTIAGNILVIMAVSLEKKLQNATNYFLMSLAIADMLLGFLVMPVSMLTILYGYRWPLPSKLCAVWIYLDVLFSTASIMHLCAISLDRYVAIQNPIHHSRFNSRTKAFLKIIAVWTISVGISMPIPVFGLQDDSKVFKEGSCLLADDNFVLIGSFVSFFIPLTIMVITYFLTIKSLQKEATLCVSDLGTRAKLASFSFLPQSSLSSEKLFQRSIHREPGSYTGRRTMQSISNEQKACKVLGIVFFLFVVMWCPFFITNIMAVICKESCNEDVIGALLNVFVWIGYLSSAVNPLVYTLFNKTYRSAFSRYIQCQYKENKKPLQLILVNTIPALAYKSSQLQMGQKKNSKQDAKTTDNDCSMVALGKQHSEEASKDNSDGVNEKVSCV
Chain of Gonadotropin-releasing hormone receptor (Homo sapiens) (P30968 whole entry, looked up): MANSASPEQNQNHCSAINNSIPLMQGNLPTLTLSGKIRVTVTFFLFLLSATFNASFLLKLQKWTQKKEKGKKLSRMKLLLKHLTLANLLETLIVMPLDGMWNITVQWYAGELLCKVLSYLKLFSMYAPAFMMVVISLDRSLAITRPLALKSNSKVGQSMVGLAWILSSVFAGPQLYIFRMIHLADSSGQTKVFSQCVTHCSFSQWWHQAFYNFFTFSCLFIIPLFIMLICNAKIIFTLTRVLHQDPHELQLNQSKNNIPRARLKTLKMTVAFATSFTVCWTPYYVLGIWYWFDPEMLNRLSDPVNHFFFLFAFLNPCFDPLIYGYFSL
Chain of Beta-2 adrenergic receptor (Homo sapiens) (P07550 whole entry, looked up): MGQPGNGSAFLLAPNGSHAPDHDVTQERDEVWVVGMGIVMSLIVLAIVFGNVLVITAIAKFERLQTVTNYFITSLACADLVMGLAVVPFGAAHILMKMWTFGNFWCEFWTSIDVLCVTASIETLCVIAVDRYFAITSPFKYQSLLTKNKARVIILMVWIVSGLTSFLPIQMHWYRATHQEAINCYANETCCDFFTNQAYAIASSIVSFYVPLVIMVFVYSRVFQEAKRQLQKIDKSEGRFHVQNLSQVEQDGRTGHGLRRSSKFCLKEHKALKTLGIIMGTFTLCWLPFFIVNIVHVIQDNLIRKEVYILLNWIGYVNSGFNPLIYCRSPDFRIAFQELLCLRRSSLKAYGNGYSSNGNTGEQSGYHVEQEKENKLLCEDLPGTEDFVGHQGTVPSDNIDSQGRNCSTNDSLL
Chain of Muscarinic acetylcholine receptor M1 (Homo sapiens) (P11229 whole entry, looked up): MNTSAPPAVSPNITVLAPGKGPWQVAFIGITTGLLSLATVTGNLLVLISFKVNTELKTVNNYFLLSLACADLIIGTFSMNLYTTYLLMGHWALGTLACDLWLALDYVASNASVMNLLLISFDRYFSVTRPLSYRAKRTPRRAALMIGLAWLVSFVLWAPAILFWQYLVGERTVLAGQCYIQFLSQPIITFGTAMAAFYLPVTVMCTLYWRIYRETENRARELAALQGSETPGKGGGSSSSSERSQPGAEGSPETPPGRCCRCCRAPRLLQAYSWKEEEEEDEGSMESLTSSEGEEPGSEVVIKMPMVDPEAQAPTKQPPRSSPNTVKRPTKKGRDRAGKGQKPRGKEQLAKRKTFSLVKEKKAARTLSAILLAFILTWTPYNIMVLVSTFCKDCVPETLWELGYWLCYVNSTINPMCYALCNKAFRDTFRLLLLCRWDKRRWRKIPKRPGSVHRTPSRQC
Chain of KiSS-1 receptor (Homo sapiens) (Q969F8 whole entry, looked up): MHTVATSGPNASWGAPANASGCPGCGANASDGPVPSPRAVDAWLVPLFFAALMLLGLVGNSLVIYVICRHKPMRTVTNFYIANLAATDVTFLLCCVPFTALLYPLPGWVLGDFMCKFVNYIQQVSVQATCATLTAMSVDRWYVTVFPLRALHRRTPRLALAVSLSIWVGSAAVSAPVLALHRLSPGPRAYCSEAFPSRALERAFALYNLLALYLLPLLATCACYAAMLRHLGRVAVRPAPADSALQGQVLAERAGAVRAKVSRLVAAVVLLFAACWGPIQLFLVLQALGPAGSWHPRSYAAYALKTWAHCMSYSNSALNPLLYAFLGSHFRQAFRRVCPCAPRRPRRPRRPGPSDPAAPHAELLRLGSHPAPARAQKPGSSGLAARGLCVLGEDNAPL
Chain of D(2) dopamine receptor (Homo sapiens) (P14416 whole entry, looked up): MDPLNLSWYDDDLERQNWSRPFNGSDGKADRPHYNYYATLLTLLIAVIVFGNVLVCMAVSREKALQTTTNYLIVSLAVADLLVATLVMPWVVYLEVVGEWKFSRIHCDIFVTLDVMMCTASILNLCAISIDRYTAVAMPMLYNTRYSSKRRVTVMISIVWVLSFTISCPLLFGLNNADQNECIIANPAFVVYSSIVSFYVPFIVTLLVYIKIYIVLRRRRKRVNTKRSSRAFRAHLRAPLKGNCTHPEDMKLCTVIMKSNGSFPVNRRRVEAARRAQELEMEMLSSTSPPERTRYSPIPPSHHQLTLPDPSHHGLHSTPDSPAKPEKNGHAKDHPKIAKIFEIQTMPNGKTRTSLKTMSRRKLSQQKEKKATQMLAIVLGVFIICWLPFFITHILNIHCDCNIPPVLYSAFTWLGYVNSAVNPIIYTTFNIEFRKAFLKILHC

Nc1ccc(Oc2ccc(Cl)cc2)cc1
inactive: Potency [1] | Potency [2] | Potency [3] | Potency [4] | Potency [5] | Potency [6] | Potency [7] | Potency [8] | Potency [9] | Potency [10] | Potency [11] | Potency [12] | Potency [13] | Potency [14] | Potency [15] | Potency [16] | Potency [17] | Potency [18] | Potency [19] | Potency [20]

O=C1NC(=O)[C@@]2(CCOc3ccc(F)cc32)N1
inactive: Potency [1] | Potency [2] | Potency [3] | Potency [4] | Potency [5] | Potency [6] | Potency [7] | Potency [8] | Potency [9] | Potency [10] | Potency [11] | Potency [14] | Potency [15] | Potency [16] | Potency [17] | Potency [18] | Potency [20]
active: Potency [12] 818 nM | Potency [13] 3.01 µM | Potency [19] 110 nM

CCN(CCO)c1cccc(C)c1
inactive: Potency [1] | Potency [2] | Potency [3] | Potency [4] | Potency [5] | Potency [6] | Potency [7] | Potency [8] | Potency [9] | Potency [10] | Potency [11] | Potency [12] | Potency [13] | Potency [14] | Potency [15] | Potency [16] | Potency [17] | Potency [18] | Potency [19] | Potency [20]

C=CCCCCCCCCCCCCCCCC
inactive: activity change, negative = cytotoxicity [1] 2.1% [at 8.39 µM] | activity, positive = activation [2] 1.31% [at 8.39 µM] | activity change [3] 0.969% [at 5.22 µM, active compounds read high] | activation [4] 0.739% [at 6.97 µM] | activation [5] -0.775% [at 5.23 µM] | activation [6] -1.7% [at 5.99 µM] | activation [7] -2.36% [at 5.99 µM] | activity change, negative = cytotoxicity [8] -5.51% [at 5.99 µM] | activity change, negative = cytotoxicity [9] -2.99% [at 5.99 µM] | activity change, negative = cytotoxicity [10] -20.9% [at 5.99 µM] | activation [11] 2.83% [at 5.99 µM] | activity, negative = inhibition [12] -3.97% [at 5.62 µM] | activation [13] -2.29% [at 7.02 µM] | activity, negative = inhibition [14] -31.3% [at 5.58 µM] | activation [15] 1.23% [at 6.97 µM] | activation [16] 0.435% [at 8.39 µM] | activity change, negative = inhibition [17] -13% [at 8.39 µM] | activity change, negative = inhibition [18] -9.53% [at 8.39 µM] | activation [19] 0.185% [at 8.39 µM] | activity change, negative = inhibition [20] -1.92% [at 8.38 µM]

NCCOCCN
inactive: Potency [1] | Potency [2] | Potency [3] | Potency [4] | Potency [5] | Potency [6] | Potency [7] | Potency [8] | Potency [9] | Potency [10] | Potency [11] | Potency [12] | Potency [13] | Potency [14] | Potency [15] | Potency [16] | Potency [17] | Potency [18] | Potency [19] | Potency [20]

NCc1ccccc1Sc1ccccc1CO
inactive: Potency [1] | Potency [2] | Potency [3] | Potency [4] | Potency [5] | Potency [6] | Potency [7] | Potency [8] | Potency [9] | Potency [10] | Potency [11] | Potency [12] | Potency [13] | Potency [14] | Potency [15] | Potency [16] | Potency [17] | Potency [18] | Potency [19] | Potency [20]

CNC(=O)c1c(I)c(NC(C)=O)c(I)c(C(=O)O)c1I
inactive: Potency [1] | Potency [2] | Potency [3] | Potency [4] | Potency [5] | Potency [6] | Potency [7] | Potency [8] | Potency [9] | Potency [10] | Potency [11] | Potency [12] | Potency [13] | Potency [14] | Potency [15] | Potency [16] | Potency [17] | Potency [18] | Potency [19] | Potency [20]
